Results from the supplement of paper PMC10849652.
About 8,800 targets were measured; listed, in parts, are those with a hit and a random draw of the rest. About 0.5% of all pairs of compound and target were hits.

Key:
Experiment in all cases: log2 fold change, soluble protein after heating vs DMSO (PISA); higher = thermal stabilisation; K562 lysate, 10 uM; active = over 0.2 and 3.5 SD of the protein, either way, in both replicates (recomputed)
erlotinib = compound: C#Cc1cccc(Nc2ncnc3cc(OCCOC)c(OCCOC)cc23)c1 [erlotinib]
Procedure, shortened: (§1)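 The values are log-two fold changes in thermal stability compared with solvent controls and come from duplicates. They were obtained by TMTpro 16plex LC-MS/MS, with channel sums equalised, on the supernatant after 21,000xg for 90 min. That supernatant came from crude K562 extract at 1 mg/mL protein treated with 10 μM compound for 30 min, heated for 3 min across 48°C-58°C, pooled and brought to 0.5% NP-40 at 4°C.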

[1] = compound: C/C(=N\NC(=O)C1=CC(=CC=C1)S(=O)(=O)N2CCOCC2)/C3=C(C=CC(=C3)Cl)O
Procedure, shortened: as §1

[2] = compound: C1=CC(=CC=C1C2=NC3=C(N2)C=C(C=C3)C(=O)N)OC4=CC=C(C=C4)Cl
Procedure, shortened: as §1

[3] = compound: C1=CC2=C(C=CC(=C2)/C=C\3/C(=O)NC(=NCC4=CC=CS4)S3)N=C1
Procedure, shortened: as §1

[4] = compound: C1=CC2=NC=CN=C2C=C1/C=C/3\C(=O)NC(=O)S3
Procedure, shortened: as §1

[5] = compound: C1=CC=C(C=C1)C2=NC(=C(N2)C3=CC=NC=C3)C4=CC(=C(C=C4)Cl)O
Procedure, shortened: as §1

[6] = compound: C1=CC=C2C(=C1)C3=NNC4=CC=CC(=C43)C2=O
Procedure, shortened: as §1

[7] = compound: C1CCN(C1)C(=O)NC2=CC=CC(=C2)NC3=NC=C(C(=N3)NCCC4=CN=CN4)Br
Procedure, shortened: as §1

[8] = compound: C1CN(CCC1(CC2=CC=C(C=C2)Cl)N)C3=NC=NC4=C3C=CN4
Procedure, shortened: as §1

IRAK-1-4 Inhibitor I = compound: C1COCCN1CCN2C3=CC=CC=C3N=C2NC(=O)C4=CC(=CC=C4)[N+](=O)[O-] [IRAK-1-4 Inhibitor I]
Procedure, shortened: as §1

ibrutinib = compound: C=CC(=O)N1CCC[C@@H](n2nc(-c3ccc(Oc4ccccc4)cc3)c3c(N)ncnc32)C1 [ibrutinib]
Procedure, shortened: as §1

[9] = compound: CC(=O)c1cnc2ccc(-c3cc(Cl)c(O)c(Cl)c3)nc2c1N[C@H]1CC[C@H](CN(C)C)CC1
Procedure, shortened: as §1

ralimetinib = compound: CC(C)(C)Cn1c(N)nc2ccc(-c3[nH]c(C(C)(C)C)nc3-c3ccc(F)cc3)nc21 [ralimetinib]
Procedure, shortened: as §1

[10] = compound: CC(C)(O)CC(=O)NCCn1ccc2ncnc(Nc3ccc(Oc4cccc(C(F)(F)F)c4)c(Cl)c3)c21
Procedure, shortened: as §1

[11] = compound: CC(C)C1=C2N=C(C=C(N2N=C1)NCC3=CC=CC=C3)NCCCCCCN
Procedure, shortened: as §1

[12] = compound: CC1=C(C(CC(=O)N1)C2=CC=C(C=C2)C(F)(F)F)C(=O)NC3=C(C=C4C(=C3)C=NN4)F
Procedure, shortened: as §1

[13] = compound: CC1=C(C2=C(C=C1)C(=O)C3=CC=CC=C3N2CCCN)C
Procedure, shortened: as §1

[14] = compound: CC1=C(C=C(C=C1)NC(=O)C2=CC(=CC=C2)C(C)(C)C#N)NC3=CC4=C(C=C3)N=CN(C4=O)C
Procedure, shortened: as §1

[15] = compound: CC1=C(C=C(C=C1)NC(=O)C2=CC(=CC=C2)N(C)C)NC(=O)C3=CC=C(C=C3)O
Procedure, shortened: as §1

[16] = compound: CC1=CC=C(C=C1)SC2=C3C=C(SC3=CN=C2)C(=O)N
Procedure, shortened: as §1

Measured: log2 fold change

USE1 (UniProt Q9NZ43)
UniProt Q9NZ43, sequence (Q9NZ43 whole entry, looked up): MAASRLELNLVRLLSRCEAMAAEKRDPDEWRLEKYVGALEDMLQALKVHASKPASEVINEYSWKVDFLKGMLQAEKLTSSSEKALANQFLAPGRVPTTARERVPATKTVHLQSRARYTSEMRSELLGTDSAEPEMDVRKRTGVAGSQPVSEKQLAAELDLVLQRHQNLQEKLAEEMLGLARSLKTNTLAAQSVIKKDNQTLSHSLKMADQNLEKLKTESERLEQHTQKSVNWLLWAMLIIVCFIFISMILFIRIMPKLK
inactive: erlotinib 0.019 | [2] -0.026 | [3] -0.062 | [4] 0 | [5] -0.038 | [6] -0.06 | [7] 0.019 | [8] 0.025 | IRAK-1-4 Inhibitor I 0.056 | ibrutinib -0.039 | [9] -0.026 | ralimetinib -0.095 | [10] -0.102 | [11] -0.086 | [12] 0.024 | [13] -0.025 | [14] -0.007 | [15] 0.007 | [16] 0.027
active: [1] 0.31

ZMYM4 (UniProt Q5VZL5)
UniProt Q5VZL5, sequence (Q5VZL5 whole entry, looked up): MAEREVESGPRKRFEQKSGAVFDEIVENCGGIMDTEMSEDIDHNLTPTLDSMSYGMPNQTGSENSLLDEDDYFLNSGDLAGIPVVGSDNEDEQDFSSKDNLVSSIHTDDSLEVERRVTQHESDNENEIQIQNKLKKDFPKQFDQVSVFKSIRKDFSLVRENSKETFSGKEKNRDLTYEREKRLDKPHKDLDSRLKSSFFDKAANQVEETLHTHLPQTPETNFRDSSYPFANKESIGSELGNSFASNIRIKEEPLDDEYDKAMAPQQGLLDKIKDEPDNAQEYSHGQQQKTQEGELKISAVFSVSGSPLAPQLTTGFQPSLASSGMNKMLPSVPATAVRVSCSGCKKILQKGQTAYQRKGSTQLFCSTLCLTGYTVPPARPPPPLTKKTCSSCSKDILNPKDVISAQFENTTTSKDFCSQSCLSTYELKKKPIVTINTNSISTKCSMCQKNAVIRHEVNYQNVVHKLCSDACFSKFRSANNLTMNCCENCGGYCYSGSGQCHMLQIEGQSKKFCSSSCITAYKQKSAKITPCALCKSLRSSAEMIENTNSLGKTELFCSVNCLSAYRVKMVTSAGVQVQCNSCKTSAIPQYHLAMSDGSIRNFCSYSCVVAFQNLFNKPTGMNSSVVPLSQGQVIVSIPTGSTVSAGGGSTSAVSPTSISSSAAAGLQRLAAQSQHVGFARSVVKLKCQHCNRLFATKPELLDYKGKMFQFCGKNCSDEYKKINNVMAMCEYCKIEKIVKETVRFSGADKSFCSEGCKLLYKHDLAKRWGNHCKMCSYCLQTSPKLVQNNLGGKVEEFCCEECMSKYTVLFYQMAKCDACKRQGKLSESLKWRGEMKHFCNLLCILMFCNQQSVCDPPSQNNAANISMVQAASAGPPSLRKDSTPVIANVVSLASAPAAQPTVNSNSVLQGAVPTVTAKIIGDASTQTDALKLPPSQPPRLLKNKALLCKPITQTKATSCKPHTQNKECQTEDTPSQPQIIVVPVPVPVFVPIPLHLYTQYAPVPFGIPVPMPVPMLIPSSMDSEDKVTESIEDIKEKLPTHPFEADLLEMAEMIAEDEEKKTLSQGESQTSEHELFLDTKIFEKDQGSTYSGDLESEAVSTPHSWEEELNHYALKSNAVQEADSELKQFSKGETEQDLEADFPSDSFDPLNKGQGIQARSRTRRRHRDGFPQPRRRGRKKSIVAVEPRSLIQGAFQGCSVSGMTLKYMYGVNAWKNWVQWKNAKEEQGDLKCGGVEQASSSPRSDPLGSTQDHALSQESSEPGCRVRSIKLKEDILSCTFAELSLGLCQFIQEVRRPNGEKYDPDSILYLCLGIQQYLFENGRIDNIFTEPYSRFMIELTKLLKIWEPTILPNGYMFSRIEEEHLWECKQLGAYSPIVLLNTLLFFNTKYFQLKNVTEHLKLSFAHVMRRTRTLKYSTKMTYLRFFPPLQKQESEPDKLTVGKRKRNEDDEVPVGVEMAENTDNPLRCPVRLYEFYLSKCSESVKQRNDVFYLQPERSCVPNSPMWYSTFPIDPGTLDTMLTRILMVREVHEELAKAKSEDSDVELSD
inactive: erlotinib -0.023 | [1] -0.068 | [2] 0.027 | [3] 0.073 | [4] -0.099 | [5] 0.042 | [6] -0.088 | [7] -0.09 | [8] 0.015 | IRAK-1-4 Inhibitor I 0.005 | ibrutinib -0.079 | [9] -0.004 | ralimetinib 0.055 | [10] -0.025 | [11] 0.051 | [12] 0.026 | [13] -0.089 | [14] -0.011 | [15] -0.012 | [16] -0.001

VANGL1 (UniProt Q8TAA9)
UniProt Q8TAA9, sequence (Q8TAA9 whole entry, looked up): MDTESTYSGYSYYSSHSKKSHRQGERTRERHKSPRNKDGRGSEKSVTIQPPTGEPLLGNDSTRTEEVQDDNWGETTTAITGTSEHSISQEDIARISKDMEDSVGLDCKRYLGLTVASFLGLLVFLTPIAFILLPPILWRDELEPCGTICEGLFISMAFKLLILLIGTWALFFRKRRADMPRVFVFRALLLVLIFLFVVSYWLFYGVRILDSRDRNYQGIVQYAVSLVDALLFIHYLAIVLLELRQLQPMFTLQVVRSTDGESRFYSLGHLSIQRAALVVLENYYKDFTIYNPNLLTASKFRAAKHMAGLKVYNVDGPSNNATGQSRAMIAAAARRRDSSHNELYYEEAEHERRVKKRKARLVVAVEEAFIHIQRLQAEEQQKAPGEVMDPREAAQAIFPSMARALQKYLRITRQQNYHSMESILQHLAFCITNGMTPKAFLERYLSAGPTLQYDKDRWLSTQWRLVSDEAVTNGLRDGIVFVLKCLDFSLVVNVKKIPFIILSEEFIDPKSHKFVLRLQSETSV
inactive: erlotinib 0 | [1] -0.043 | [2] -0.088 | [3] 0.022 | [4] -0.149 | [5] -0.377 | [6] -0.01 | [7] -0.072 | [8] 0.004 | IRAK-1-4 Inhibitor I 0.182 | ibrutinib 0.08 | [9] -0.041 | [10] 0.183 | [11] 0.037 | [12] 0.007 | [13] -0.109 | [14] -0.062 | [15] -0.066 | [16] 0.007
active: ralimetinib -0.317

ZMAT2 (UniProt Q96NC0)
UniProt Q96NC0, sequence (Q96NC0 whole entry, looked up): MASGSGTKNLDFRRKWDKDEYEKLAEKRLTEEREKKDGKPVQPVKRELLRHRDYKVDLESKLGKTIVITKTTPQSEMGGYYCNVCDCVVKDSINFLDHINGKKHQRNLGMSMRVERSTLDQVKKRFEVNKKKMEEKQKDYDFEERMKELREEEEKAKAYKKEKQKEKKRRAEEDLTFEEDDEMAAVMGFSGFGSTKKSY
inactive: erlotinib 0.025 | [1] -0.037 | [2] 0.025 | [3] -0.023 | [4] -0.026 | [5] 0.023 | [6] 0.055 | [7] -0.007 | [8] -0.048 | IRAK-1-4 Inhibitor I 0.066 | ibrutinib 0.009 | [9] -0.016 | ralimetinib -0.011 | [10] 0.013 | [11] 0.035 | [12] -0.004 | [13] -0.021 | [14] 0.032 | [15] -0.028 | [16] -0.022

WDR45 isoform 2 (UniProt Q9Y484)
UniProt Q9Y484, sequence (Q9Y484 whole entry, looked up): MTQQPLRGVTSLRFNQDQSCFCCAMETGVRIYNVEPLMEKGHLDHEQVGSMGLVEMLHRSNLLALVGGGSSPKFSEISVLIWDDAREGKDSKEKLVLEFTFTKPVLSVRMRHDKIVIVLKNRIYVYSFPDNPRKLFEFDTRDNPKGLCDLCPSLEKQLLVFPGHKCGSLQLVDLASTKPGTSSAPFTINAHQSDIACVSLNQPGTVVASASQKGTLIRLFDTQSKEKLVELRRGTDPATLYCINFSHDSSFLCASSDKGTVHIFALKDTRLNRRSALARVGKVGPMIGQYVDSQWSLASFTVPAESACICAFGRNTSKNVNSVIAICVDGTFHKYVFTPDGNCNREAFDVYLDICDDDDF
inactive: erlotinib -0.047 | [1] -0.032 | [2] -0.024 | [3] -0.001 | [4] 0.06 | [5] -0.008 | [6] -0.016 | [7] 0.041 | [8] -0.005 | IRAK-1-4 Inhibitor I -0.012 | ibrutinib 0.018 | [9] 0.014 | ralimetinib 0.13 | [10] 0.111 | [11] -0.008 | [12] 0.014 | [13] 0.028 | [14] -0.04 | [15] -0.014 | [16] -0.036

ZC3H11A (UniProt O75152)
UniProt O75152, sequence (O75152 whole entry, looked up): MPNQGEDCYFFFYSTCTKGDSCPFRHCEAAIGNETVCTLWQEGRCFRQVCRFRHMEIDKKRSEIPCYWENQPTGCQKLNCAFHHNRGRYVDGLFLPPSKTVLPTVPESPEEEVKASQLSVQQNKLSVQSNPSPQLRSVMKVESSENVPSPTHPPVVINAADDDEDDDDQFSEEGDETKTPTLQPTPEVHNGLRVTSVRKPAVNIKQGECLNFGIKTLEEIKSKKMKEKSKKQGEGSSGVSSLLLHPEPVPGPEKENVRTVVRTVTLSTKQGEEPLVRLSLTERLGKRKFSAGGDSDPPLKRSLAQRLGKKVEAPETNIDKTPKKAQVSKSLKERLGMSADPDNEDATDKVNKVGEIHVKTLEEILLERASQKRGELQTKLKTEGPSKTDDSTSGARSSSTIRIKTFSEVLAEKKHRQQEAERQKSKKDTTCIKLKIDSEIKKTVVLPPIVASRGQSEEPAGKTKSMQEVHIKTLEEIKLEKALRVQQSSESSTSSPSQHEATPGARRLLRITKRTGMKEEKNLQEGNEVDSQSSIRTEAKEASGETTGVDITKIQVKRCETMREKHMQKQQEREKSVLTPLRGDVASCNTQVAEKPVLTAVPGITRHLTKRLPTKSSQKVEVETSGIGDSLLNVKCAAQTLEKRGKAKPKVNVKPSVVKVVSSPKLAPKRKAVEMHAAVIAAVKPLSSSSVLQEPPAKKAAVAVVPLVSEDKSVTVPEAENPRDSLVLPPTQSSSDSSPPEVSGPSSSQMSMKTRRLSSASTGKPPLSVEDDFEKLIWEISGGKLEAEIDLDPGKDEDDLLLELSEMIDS
inactive: erlotinib 0.021 | [1] -0.048 | [2] -0.027 | [3] 0.004 | [4] -0.048 | [5] 0.029 | [6] -0.02 | [7] -0.011 | [8] -0.003 | IRAK-1-4 Inhibitor I -0.012 | ibrutinib 0.025 | [9] -0.1 | ralimetinib 0.019 | [10] -0.034 | [11] 0.025 | [12] 0.084 | [13] -0.016 | [14] 0.041 | [15] 0.041 | [16] -0.096

ZC3HC1 (UniProt Q86WB0)
UniProt Q86WB0, sequence (Q86WB0 whole entry, looked up): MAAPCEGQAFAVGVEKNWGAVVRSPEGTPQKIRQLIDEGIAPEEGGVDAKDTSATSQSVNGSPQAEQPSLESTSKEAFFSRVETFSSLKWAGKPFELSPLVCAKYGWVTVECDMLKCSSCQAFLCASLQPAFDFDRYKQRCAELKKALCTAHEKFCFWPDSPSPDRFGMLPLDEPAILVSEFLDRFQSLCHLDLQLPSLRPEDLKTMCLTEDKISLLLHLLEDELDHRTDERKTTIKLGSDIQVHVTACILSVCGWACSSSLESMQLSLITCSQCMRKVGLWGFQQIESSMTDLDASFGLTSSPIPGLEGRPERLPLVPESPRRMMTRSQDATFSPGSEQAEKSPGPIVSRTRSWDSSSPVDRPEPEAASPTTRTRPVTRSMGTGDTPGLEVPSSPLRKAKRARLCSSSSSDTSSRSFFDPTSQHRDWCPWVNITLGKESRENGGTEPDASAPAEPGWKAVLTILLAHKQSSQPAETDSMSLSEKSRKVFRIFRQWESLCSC
inactive: erlotinib 0.011 | [1] -0.123 | [2] -0.006 | [3] 0.005 | [4] -0.009 | [5] 0.007 | [6] 0.009 | [7] 0.011 | [8] 0.018 | IRAK-1-4 Inhibitor I -0.003 | ibrutinib -0.021 | [9] 0.013 | ralimetinib 0.033 | [10] -0.004 | [11] -0.003 | [12] 0.012 | [13] 0.004 | [14] -0.002 | [15] 0.006 | [16] 0.013

VRK2 (UniProt Q86Y07)
UniProt Q86Y07, sequence (Q86Y07 whole entry, looked up): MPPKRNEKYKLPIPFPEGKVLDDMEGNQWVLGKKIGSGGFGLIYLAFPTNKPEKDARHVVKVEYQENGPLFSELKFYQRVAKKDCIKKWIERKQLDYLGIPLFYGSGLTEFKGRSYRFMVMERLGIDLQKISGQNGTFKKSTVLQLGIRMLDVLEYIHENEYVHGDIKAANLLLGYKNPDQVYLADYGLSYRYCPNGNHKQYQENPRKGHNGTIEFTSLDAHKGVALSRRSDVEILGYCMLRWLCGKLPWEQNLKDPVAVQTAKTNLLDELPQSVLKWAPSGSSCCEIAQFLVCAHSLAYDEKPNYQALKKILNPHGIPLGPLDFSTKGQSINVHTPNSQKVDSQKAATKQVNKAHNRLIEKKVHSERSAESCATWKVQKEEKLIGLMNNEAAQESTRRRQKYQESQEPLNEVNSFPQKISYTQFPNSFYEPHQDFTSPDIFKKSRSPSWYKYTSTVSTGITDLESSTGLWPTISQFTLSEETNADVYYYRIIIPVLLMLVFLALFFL
inactive: erlotinib 0.04 | [1] 0.039 | [2] 0.113 | [3] -0.058 | [4] -0.056 | [5] 0 | [6] 0.064 | [7] 0.064 | [8] 0.196 | IRAK-1-4 Inhibitor I 0.049 | ibrutinib 0.049 | [9] 0.106 | ralimetinib 0.155 | [10] -0.041 | [11] -0.037 | [12] -0.036 | [13] -0.026 | [14] -0.021 | [15] 0.023 | [16] 0.149
